From article PMC7862700, “An all-to-all approach to the identification of sequence-specific readers for epigenetic DNA modifications on cytosine” come the findings set out here.

Common to all, as to assay: DAPPL (digital affinity profiling via proximity ligation, sequencing); 10 mM Tris-HCl pH 7.5, 50 mM NaCl, 1 mM DTT, 4% glycerol, room temperature, 30 min; GST-TFs on glutathione beads, 16-mer random dsDNA library, 0.1% formaldehyde crosslink after washing; high values mean tight binding
Common to all, as to settings: protein: recombinant; tags: N-terminal GST; dsDNA, one strand shown

For one experiment, the target named is T1, ERF (Homo sapiens, UniProt P50548 1-548).
T1 sequence: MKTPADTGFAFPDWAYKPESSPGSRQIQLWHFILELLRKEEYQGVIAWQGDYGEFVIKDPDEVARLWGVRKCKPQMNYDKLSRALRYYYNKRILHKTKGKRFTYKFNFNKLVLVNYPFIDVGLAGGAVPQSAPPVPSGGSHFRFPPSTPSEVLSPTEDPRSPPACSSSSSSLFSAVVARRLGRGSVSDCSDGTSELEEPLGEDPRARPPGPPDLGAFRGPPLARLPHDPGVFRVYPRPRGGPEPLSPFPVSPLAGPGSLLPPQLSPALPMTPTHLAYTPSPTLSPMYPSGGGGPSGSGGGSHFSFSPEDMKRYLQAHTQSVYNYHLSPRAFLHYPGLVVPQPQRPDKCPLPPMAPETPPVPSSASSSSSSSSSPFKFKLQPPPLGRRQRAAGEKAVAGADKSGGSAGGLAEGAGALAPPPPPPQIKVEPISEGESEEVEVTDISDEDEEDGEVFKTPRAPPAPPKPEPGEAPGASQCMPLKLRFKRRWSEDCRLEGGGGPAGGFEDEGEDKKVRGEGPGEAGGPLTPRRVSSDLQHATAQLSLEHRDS
The essentials:
(§1)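 The binding signal reported is, for every hexamer, its read frequency for a factor over its read frequency for the tag-only sample. Reads came from pools of yeast-expressed, GST-fused human transcription factors on glutathione beads, barcoded with DNA and mixed with that sample, which were incubated with 200 nmole of a random double-stranded 16-mer DNA library in Tris/NaCl/DTT/glycerol buffer at room temperature for 30 min. After washing, the pools were crosslinked with 0.1% formaldehyde, proximity-ligated with BsaI/T4 ligase for 1 h at 37 °C, PCR-amplified and sequenced on an Illumina NextSeq500.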

A further experiment addresses T2, ETV3L (Homo sapiens, UniProt Q6ZN32 1-361).
T2 sequence: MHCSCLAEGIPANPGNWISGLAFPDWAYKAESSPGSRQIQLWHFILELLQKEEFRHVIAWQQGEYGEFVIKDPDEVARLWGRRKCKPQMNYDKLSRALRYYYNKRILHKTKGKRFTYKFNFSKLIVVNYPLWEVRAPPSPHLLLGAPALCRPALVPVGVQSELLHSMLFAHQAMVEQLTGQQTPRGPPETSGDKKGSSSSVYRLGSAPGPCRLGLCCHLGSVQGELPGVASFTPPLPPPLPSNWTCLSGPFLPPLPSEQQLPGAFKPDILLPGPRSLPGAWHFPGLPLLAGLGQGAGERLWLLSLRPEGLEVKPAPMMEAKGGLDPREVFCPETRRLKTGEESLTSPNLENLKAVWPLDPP
The essentials:
as §1

The target in the next experiment is T3, ETS2 (Homo sapiens, UniProt P15036 1-469).
T3 sequence: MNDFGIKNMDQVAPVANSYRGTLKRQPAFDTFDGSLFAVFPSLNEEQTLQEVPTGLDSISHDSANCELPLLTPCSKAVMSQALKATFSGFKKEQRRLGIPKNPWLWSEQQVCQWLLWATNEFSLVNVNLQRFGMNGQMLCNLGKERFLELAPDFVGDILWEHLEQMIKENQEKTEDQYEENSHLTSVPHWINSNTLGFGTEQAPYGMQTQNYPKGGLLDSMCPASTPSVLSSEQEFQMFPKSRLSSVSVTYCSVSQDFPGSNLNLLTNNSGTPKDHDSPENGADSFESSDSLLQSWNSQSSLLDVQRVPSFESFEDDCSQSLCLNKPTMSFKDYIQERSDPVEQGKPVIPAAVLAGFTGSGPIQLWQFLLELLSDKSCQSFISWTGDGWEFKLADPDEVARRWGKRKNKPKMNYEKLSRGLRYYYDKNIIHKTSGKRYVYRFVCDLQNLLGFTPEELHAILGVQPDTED
Put shortly: as §1

A further experiment deals with T4, SPDEF (Homo sapiens, UniProt O95238 1-335).
T4 sequence: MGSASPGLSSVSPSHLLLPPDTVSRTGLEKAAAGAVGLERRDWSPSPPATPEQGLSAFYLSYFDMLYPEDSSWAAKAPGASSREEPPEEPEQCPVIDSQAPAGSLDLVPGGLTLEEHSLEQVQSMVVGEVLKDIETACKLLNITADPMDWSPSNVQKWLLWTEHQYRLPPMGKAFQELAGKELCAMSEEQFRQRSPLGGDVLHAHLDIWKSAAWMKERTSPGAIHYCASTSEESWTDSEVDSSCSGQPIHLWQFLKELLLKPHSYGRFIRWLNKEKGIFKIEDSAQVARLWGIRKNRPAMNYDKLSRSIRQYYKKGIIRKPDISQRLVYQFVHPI
The essentials:
as §1

The target of a further experiment is T5, ETV7 (Homo sapiens, UniProt Q9Y603 1-341).
T5 sequence: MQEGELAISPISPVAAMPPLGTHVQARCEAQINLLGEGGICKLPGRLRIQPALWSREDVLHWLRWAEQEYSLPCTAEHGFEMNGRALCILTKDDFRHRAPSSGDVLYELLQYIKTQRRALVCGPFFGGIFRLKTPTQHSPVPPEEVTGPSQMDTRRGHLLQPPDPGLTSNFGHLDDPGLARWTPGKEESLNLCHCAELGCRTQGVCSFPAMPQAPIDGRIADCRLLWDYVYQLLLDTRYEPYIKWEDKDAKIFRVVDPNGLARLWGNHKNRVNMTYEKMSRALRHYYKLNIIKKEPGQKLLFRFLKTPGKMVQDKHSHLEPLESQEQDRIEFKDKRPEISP
Put shortly: as §1

Another experiment deals with T6, ELF5 (Homo sapiens, UniProt Q9UKW6-2 1-255).
T6 sequence: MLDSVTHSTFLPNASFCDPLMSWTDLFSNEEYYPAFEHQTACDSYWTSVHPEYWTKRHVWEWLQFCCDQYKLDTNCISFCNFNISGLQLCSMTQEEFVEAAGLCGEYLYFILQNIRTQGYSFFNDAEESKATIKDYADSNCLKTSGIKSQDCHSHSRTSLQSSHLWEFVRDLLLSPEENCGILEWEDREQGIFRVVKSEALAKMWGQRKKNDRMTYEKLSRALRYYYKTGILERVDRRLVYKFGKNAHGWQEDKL
The essentials: as §1

For the next experiment, the target named is T7, ETV3 (Homo sapiens, UniProt P41162-2 1-143).
T7 sequence: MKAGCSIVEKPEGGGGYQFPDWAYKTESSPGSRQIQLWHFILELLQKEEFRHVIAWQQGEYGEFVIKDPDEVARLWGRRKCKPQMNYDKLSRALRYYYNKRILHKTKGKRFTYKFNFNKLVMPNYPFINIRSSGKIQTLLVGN
The essentials:
as §1

Another experiment has as its target ETV6 (Homo sapiens, UniProt P41212 1-452). The essentials: as §1

ETV6, sequence (P41212 whole entry): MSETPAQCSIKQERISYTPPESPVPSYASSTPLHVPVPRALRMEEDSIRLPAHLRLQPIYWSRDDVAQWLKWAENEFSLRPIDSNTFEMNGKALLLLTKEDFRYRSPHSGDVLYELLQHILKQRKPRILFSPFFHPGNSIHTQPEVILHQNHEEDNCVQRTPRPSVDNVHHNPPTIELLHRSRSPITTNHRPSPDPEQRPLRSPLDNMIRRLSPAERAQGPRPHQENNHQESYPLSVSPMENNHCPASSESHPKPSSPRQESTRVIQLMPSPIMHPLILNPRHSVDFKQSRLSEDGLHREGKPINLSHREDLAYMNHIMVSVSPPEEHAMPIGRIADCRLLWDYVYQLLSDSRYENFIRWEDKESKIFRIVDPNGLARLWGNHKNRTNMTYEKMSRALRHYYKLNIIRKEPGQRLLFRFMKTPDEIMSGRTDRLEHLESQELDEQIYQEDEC

As for AAAACA, the binding signal was 1.26 fold enrichment (6-mer frequency, TF over GST control) with ERF; 1.32 fold enrichment (6-mer frequency, TF over GST control) with ETV3L; 1.38 fold enrichment (6-mer frequency, TF over GST control) with ETS2; 1.29 fold enrichment (6-mer frequency, TF over GST control) with SPDEF; 1.34 fold enrichment (6-mer frequency, TF over GST control) with ETV7; 1.34 fold enrichment (6-mer frequency, TF over GST control) with ELF5. Besides, the binding signal was 1.31 fold enrichment (6-mer frequency, TF over GST control) with ETV3 and 1.27 fold enrichment (6-mer frequency, TF over GST control) with ETV6.
With ACTAGC, the binding signal with ERF was 1.19 fold enrichment (6-mer frequency, TF over GST control); with ETV3L, 1.16 fold enrichment (6-mer frequency, TF over GST control); in the experiment with ETS2, 1.16 fold enrichment (6-mer frequency, TF over GST control); with SPDEF, 1.15 fold enrichment (6-mer frequency, TF over GST control); in the experiment with ETV7, 1.16 fold enrichment (6-mer frequency, TF over GST control); in the experiment with ELF5, 1.13 fold enrichment (6-mer frequency, TF over GST control). For the same sequence, the binding signal in the experiment with ETV3 was 1.15 fold enrichment (6-mer frequency, TF over GST control); with ETV6, 1.2 fold enrichment (6-mer frequency, TF over GST control).
With TTGGTA, the binding signal in the experiment with ERF was 1.21 fold enrichment (6-mer frequency, TF over GST control); with ETV3L it was 1.32 fold enrichment (6-mer frequency, TF over GST control); with ETS2, 1.23 fold enrichment (6-mer frequency, TF over GST control); in the experiment with SPDEF it was 1.23 fold enrichment (6-mer frequency, TF over GST control); with ETV7 it was 1.23 fold enrichment (6-mer frequency, TF over GST control); with ELF5 it was 1.17 fold enrichment (6-mer frequency, TF over GST control). For the same sequence, the binding signal was 1.18 fold enrichment (6-mer frequency, TF over GST control) with ETV3 and 1.19 fold enrichment (6-mer frequency, TF over GST control) with ETV6.
Take AAATAA: the binding signal was 1.38 fold enrichment (6-mer frequency, TF over GST control) in the experiment with ERF; 1.26 fold enrichment (6-mer frequency, TF over GST control) with ETV3L; 1.39 fold enrichment (6-mer frequency, TF over GST control) with ETS2; 1.25 fold enrichment (6-mer frequency, TF over GST control) with SPDEF; 1.32 fold enrichment (6-mer frequency, TF over GST control) with ETV7; 1.34 fold enrichment (6-mer frequency, TF over GST control) with ELF5. The binding signal with ETV3 was 1.31 fold enrichment (6-mer frequency, TF over GST control); in the experiment with ETV6, 1.5 fold enrichment (6-mer frequency, TF over GST control).
Regarding GTCTCG, the binding signal is 1.29 fold enrichment (6-mer frequency, TF over GST control) in the experiment with ERF; 1.29 fold enrichment (6-mer frequency, TF over GST control) with ETV3L; 1.37 fold enrichment (6-mer frequency, TF over GST control) in the experiment with ETS2; 1.09 fold enrichment (6-mer frequency, TF over GST control) with SPDEF; 1.28 fold enrichment (6-mer frequency, TF over GST control) with ETV7; 1.26 fold enrichment (6-mer frequency, TF over GST control) with ELF5. Moreover, the binding signal was 1.33 fold enrichment (6-mer frequency, TF over GST control) with ETV3 and 1.32 fold enrichment (6-mer frequency, TF over GST control) with ETV6.
On to TGGACT, for which the binding signal was 1.25 fold enrichment (6-mer frequency, TF over GST control) with ERF; 1.22 fold enrichment (6-mer frequency, TF over GST control) with ETV3L; 1.27 fold enrichment (6-mer frequency, TF over GST control) in the experiment with ETS2; 1.2 fold enrichment (6-mer frequency, TF over GST control) with SPDEF; 1.19 fold enrichment (6-mer frequency, TF over GST control) with ETV7; 1.22 fold enrichment (6-mer frequency, TF over GST control) with ELF5. Also, the binding signal is 1.25 fold enrichment (6-mer frequency, TF over GST control) with ETV3 and 1.28 fold enrichment (6-mer frequency, TF over GST control) with ETV6.
Turning to CTAATA, the binding signal with ERF was 1.27 fold enrichment (6-mer frequency, TF over GST control); with ETV3L it was 1.2 fold enrichment (6-mer frequency, TF over GST control); in the experiment with ETS2, 1.18 fold enrichment (6-mer frequency, TF over GST control); with SPDEF, 1.25 fold enrichment (6-mer frequency, TF over GST control); in the experiment with ETV7, 1.24 fold enrichment (6-mer frequency, TF over GST control); in the experiment with ELF5, 1.08 fold enrichment (6-mer frequency, TF over GST control). Further, the binding signal was 1.06 fold enrichment (6-mer frequency, TF over GST control) in the experiment with ETV3 and 1.13 fold enrichment (6-mer frequency, TF over GST control) in the experiment with ETV6.
Regarding ACGTTC, the binding signal with ERF is 1.28 fold enrichment (6-mer frequency, TF over GST control); in the experiment with ETV3L, 1.42 fold enrichment (6-mer frequency, TF over GST control); with ETS2 it was 1.3 fold enrichment (6-mer frequency, TF over GST control); in the experiment with SPDEF, 1.21 fold enrichment (6-mer frequency, TF over GST control); with ETV7 it was 1.42 fold enrichment (6-mer frequency, TF over GST control); in the experiment with ELF5, 1.42 fold enrichment (6-mer frequency, TF over GST control). Also, the binding signal was 1.18 fold enrichment (6-mer frequency, TF over GST control) in the experiment with ETV3 and 1.36 fold enrichment (6-mer frequency, TF over GST control) with ETV6.
